According to PubChem BioAssay (NCI):
Compounds without any hit were thinned out: in the full panel of roughly 83,000, 20% have a hit.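 Cell lines were cultured in 96-well plates, exposed to a single compound concentration, and assessed for percent growth 48 hours later.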 A number with no mark means an inactive call. Calls of active or inactive are those of the source. Rule for the calls: active = growth percent below 10; inactive = the rest.

Legend:
Experiment in all cases: NCI-60 one-dose screen, 48 h (100 = growth as untreated, 0 = no growth, -100 = all killed)
Conditions in all cases: 10 µM
NCI-H23 lung = tested on: NCI-H23 lung
NCI-H226 lung = tested on: NCI-H226 lung
NCI-H322M lung = tested on: NCI-H322M lung
HOP-62 NSCLC = tested on: HOP-62 NSCLC
NCI-H460 lung = tested on: NCI-H460 lung
HOP-92 NSCLC = tested on: HOP-92 NSCLC
NCI-H522 lung = tested on: NCI-H522 lung
A549/ATCC NSCLC = tested on: A549/ATCC NSCLC
786-0 renal = tested on: 786-0 renal
COLO 205 colon = tested on: COLO 205 colon
DU-145 prostate = tested on: DU-145 prostate
K-562 leukemia = tested on: K-562 leukemia
MALME-3M melanoma = tested on: MALME-3M melanoma
MDA-MB-231 breast = tested on: MDA-MB-231 breast
SF-268 CNS = tested on: SF-268 CNS
SF-295 CNS = tested on: SF-295 CNS
SF-539 CNS = tested on: SF-539 CNS
UACC-257 melanoma = tested on: UACC-257 melanoma
M14 melanoma = tested on: M14 melanoma

Row | SMILES | growth (NCI-H23 lung) | growth (NCI-H226 lung) | growth (NCI-H322M lung) | growth (HOP-62 NSCLC) | growth (NCI-H460 lung) | growth (HOP-92 NSCLC) | growth (NCI-H522 lung) | growth (A549/ATCC NSCLC) | growth (786-0 renal) | growth (COLO 205 colon) | growth (DU-145 prostate) | growth (K-562 leukemia) | growth (MALME-3M melanoma) | growth (MDA-MB-231 breast) | growth (SF-268 CNS) | growth (SF-295 CNS) | growth (SF-539 CNS) | growth (UACC-257 melanoma) | growth (M14 melanoma)
1 | CC(C)C1=C[C@@]23CC[C@@H]4[C@](C)(CCC[C@]4(C)C(=O)NCc4ccccc4)[C@H]2C[C@@H]1[C@H]1C(=O)CCC(=O)[C@H]13 | 59% | 40.7% | 93.4% | 94.4% | 84.5% | 68.9% | -12.5% (active) | 81.6% | 87.2% | 103% | 98.1% | 55.7% | 95.5% | 86.5% | 80.4% | 83.1% | 72.2% | 77.6% | 86.9%
2 | N#Cc1ccc(-c2nn(-c3ccc(C(=O)O)cc3)cc2CNc2ccc(Oc3ccccc3)cc2)cc1 | 12% | 85.1% | 88.2% | 37.4% | 40.2% | 38.8% | 66.8% | 46.5% | 30.5% | 118% | 65.4% | 42.7% | 93.9% | 72.5% | 50.1% | 49.3% | 38.9% | 56.1% | 34.9%
3 | O=C1c2ccccc2C(=O)c2c1c(C(=O)c1ccc(Cl)cc1)n1c2ccc2c3ccccc3ccc21 | 96% | 103% | 113% | 92.5% | 109% | 98.6% | 93.5% | 102% | 110% | 128% | 108% | 106% | 101% | 89.9% | 105% | 99.1% | 88.5% | 107% | 107%
4 | Cc1ccc(-c2ccc(SCC(=O)Nc3ccc(S(N)(=O)=O)cc3Br)nn2)cc1 | 27.3% | 22.6% | 36% | 14.1% | 8.44% (active) | -31.6% (active) | 47.2% | 15.8% | 16.4% | 33.1% | 21.5% | 72.4% | 29% | 1.3% (active) | 45.9% | 21.6% | 13.3% | 77.9% | 69.5%
5 | N#Cc1c(NC(=O)c2ccc(C(F)(F)F)cc2)sc2c1CCC(=O)C2 | -56.9% (active) | -21.2% (active) | 22.3% | -37.7% (active) | 0.648% (active) | -57% (active) | -57.3% (active) | -41.9% (active) | -8.91% (active) | -95.3% (active) | 23.1% | 7.26% (active) | -54.2% (active) | -84.4% (active) | -37.6% (active) | -95.3% (active) | -89.2% (active) | -71.1% (active) | -78.5% (active)
6 | CN(CCO)c1oc(-c2ccccc2)nc1[P+](c1ccccc1)(c1ccccc1)c1ccccc1 | -5.17% (active) | -11.8% (active) | 19.8% | 13.2% | 6.61% (active) | -24.2% (active) | -9.01% (active) | 22.3% | 14.2% | -59.6% (active) | 4.07% (active) | 9.88% (active) | -12% (active) | -6.83% (active) | 11.4% | -13.8% (active) | 8.12% (active) | -3.98% (active) | 12.2%
7 | COc1cnc2c(c1)C(=O)c1c-2n(CCCNC(C)C)c(=O)c2cc(OC)c(OC)cc12 | 26.9% | 41.4% | 46.5% | 16.7% | 16% | 60.9% | 41.3% | 46.6% | 22.9% | 39.2% | 16.4% | 5.04% (active) | 88.7% | 23.1% | 41.8% | 13.3% | -63% (active) | 90.1% | 45.3%
8 | COc1ccc(/C=C/C(=O)c2ccc(N3CCN(C)CC3)cc2)c(C(F)(F)F)c1 | 28.2% | 46.4% | 76.5% | 79.6% | 11.2% | 46.8% | 52.8% | 48.4% | 41.6% | -64.6% (active) | 41.3% | 2.66% (active) | 45.2% | 37.4% | 70.8% | 18.4% | 14.6% | 63.3% | 38.3%
